The panel holds about 83,000 compounds, 20% with a hit somewhere; the sample as a whole holds those more often.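 Interpretation: 100, growth as untreated; towards 0, rising growth inhibition; 0, no net growth; 0 to -100, cell death. Compounds scoring below 10 were considered active.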 Activity calls are given as the source filed them.

This assay deals with LOX IMVI melanoma. Briefly: NCI-60 one-dose screen, 48 h (100 = growth as untreated, 0 = no growth, -100 = all killed). Conditions: 10 µM unless noted. On the procedure:
Growth inhibition of the LOX IMVI human tumor cell line is measured as a screen for anti-cancer activity. Cells are grown in 96 well plates and exposed to the test compound for 48 hours. Compounds are tested at a single concentration, which is 10^-5 M for most compounds. The reported endpoint is percent growth (GI% or GIPRCNT), where numbers from 0 - 100% represent growth inhibition, and numbers from -100% - 0 represent cell death. For example, a value of 40 represents 60% growth inhibition. A value of 0 means no net growth occurred over the course of the experiment. A value of -40 indicates 40% of cells at the beginning of the experiment died by the end of the experiment. A value of -100 means all cells are dead at the end of the experiment.
NCI-60 Human Tumor Cell Lines Screen was performed using the standard one-dose NCI protocol, which is described in more detail at https://dtp.cancer.gov/discovery_development/nci-60/default.htm.
Compounds with GIPRCNT values below 10 were considered active. Activity score was based on GIPRCNT using the following formula: […]
Score is 0 for GIPRCNT values of 100 or above, 50 for GIPRCNT values of 0, and 100 for GIPRCNT values of -100.
As for `C/C(=C(\c1ccc(OCCCN(C)C)cc1)c1ccc(OC(=O)Cc2ccccc2)cc1)c1ccc(Cl)cc1`, the growth is 3.29% (active).
In the case of `CCN1C(=O)N(CC)C2C1NN=c1s/c(=C\c3ccc(F)cc3)c(=O)n12` (stereo not given), the growth is 20% (inactive).
Take `O=C(/C=C/c1ccc(Cl)cc1)c1ccc(-n2cc(CN3CCN(c4cc5c(cc4F)c(=O)c(C(=O)O)cn5C4CC4)CC3)nn2)cc1`: the growth is 56.9% (inactive).
The same measure for `C=CCn1c(SCC(=O)Nc2ccc(C(=O)/C=C/c3ccc(Cl)cc3)cc2)nnc1-c1ccc(Cl)c(Cl)c1`: 72.2% (inactive).
Consider `Cn1cc(-c2csc(-c3cn(C)c4ccc(F)cc34)n2)c2cnccc21`, for which the growth is -90% (active).
In the case of `CCOC(=O)CSc1nc2sc3c(c2c(=O)n1-c1ccccc1)CCCCC3`, the growth is 101% (inactive).
For the molecule `c1ccc2c(-c3cnn4cc(-c5ccc(N6CCNCC6)cc5)cnc34)ccnc2c1`, the growth is -85.8% (active).
The same measure for `C[C@@H]1N=C(c2ccc(Cl)cc2Cl)Nc2nc3ccccn3c2C1=O`: 51.3% (inactive); for `COc1ccc(-c2nc(SCCC(C)C)nc(N/N=C(/C)c3ccc(N)cc3)c2C#N)cc1`: 91.6% (inactive); for `CCNCCNc1c(C)c(-c2ccc(C(F)(F)F)cc2)c(C#N)c2nc3ccccc3n12`: 82.5% (inactive).
Turning to `Cc1c(N2CCCCC2)[nH]c2ccccc12`, the growth is 95.3% (inactive).
`COc1ccc(Nc2nc(Nc3cc(C)[nH]n3)c3cc(OC)c(OC)cc3n2)cc1`: the growth is -92.6% [20 µM] (active).
The value for `N#C/C(=C\c1cccc2cnccc12)N1N=NC2C=CC=CC21` (stereo not given) was 11.7% (inactive).
Turning to `CCN1C(=O)N(CC)C2C1NN=c1s/c(=C\c3ccc([N+](=O)[O-])cc3)c(=O)n12` (stereo not given), the growth was 36.8% (inactive).
Consider `O=C(Nc1cccc(Cl)c1)Oc1c(Cl)c(Cl)c(Cl)c(Cl)c1Cl`, for which the growth was 95.9% (inactive).
Turning to `O=C(OCc1ccc2c(Br)cc(Br)c(O)c2n1)N1CCN(C(=O)c2cc3ccccc3[nH]2)CC1`, the growth was 28.7% (inactive).
Take `CCOC(=O)CC1C(CNC(=O)NC)OC(n2cnc3c(NC(=O)Nc4ccccc4)ncnc32)C1O[Si](C)(C)C(C)(C)C` (stereo not given): the growth was 50.5% (inactive).
As to `CC(C)=CCC[C@](C)(O)C1CC[C@]2(C)[C@@H]1CC[C@@H]1[C@@]3(C)CC/C(=N\OCCC#N)C(C)(C)[C@@H]3CC[C@]12C` (stereo not given in full), the growth is 89.2% (inactive).
The value for `O=C(CN1C(=O)c2ccccc2S1(=O)=O)Nc1nc(-c2cc3ccccc3oc2=O)cs1` was 99.5% (inactive); that for `COc1cc(-c2c(-c3ccccc3)c[nH]c2C(=O)NCCCO)c(OC)c2c1OCO2` was 99.5% (inactive); that for `CC(C)C(=O)Nc1ncc(C(=O)NCCN(Cc2ccccc2)C(=O)c2ccc(S(=O)(=O)Nc3ccccc3)cc2)s1` was 104% (inactive).
`C#CCOc1cccc(Nc2ncnc3c(NC(=O)CCl)cccc23)c1`: the growth was -79.7% (active).
The value for `COc1ccc(S(=O)(=O)N(C)c2oc(-c3ccc(Cl)cc3)nc2C#N)cc1` was 71.9% (inactive); that for `O=C(/C=C/c1ccco1)c1ccc(Nc2ccnc3cc(Cl)ccc23)cc1` was 76.6% (inactive); that for `CCOC(=O)/C(=C/c1ccc([N+](=O)[O-])cc1)C(=O)c1ccccc1` was -68.2% (active).
In the case of `C=C(c1ccc(OC)c(/C=C/C(=O)c2cc(OC)c(OC)c(OC)c2)c1)c1cc(OC)c(OC)c(OC)c1`, the growth was -87.3% (active).
For `Cc1c(-c2cnc3ccc(Cl)cc3c2C(=O)O)nnn1-c1ccc(Cl)cc1`, the growth was 98.8% (inactive).
As for `CN1CCN(Cn2nc(-c3cc(Cl)cc(Cl)c3Cl)oc2=S)CC1`, the growth was 93.8% (inactive).
As to `Cc1ccc(Nc2cc(N)nc(N)n2)cc1`, the growth was 97.9% (inactive).
The same measure for `CCOC(=O)C1=CCC(n2cc(F)c(=O)[nH]c2=O)O1` (stereo not given): 94.7% (inactive).
For `COC12C=C/C(=C(/C(=O)OCc3ccccn3)C(=O)CCCCCCCCC3(OC)C=C/C(=C(/C(=O)OCc4ccccn4)C(=O)CCCCCCCC1)O3)O2`, the growth was -69.6% (active).
As for `C#CCOC(=O)C(N)CSSCC(N)C(=O)O` (stereo not given), the growth was 98.7% (inactive).
The same measure for `CN1CCN(CC(=O)N(C)c2ccc(N=C(c3ccccc3)c3c(O)[nH]c4ccc([N+](=O)[O-])cc34)cc2)CC1`: 36.3% (inactive).
With `Cc1nc2ccccc2c(/C=C/c2ccc(Cl)cc2)c1C(=O)/C=C/c1ccccc1`, the growth was -85.3% (active).
`O=C(CSc1nnc(-c2cc(-c3ccc(Cl)cc3)nc3ccccc23)n1-c1ccccc1)Nc1ccc(Cl)cc1`: the growth was 95.8% (inactive).
The value for `Cn1cc(-c2nc(-c3c[nH]c4ccncc34)cs2)c2cc(F)ccc21` was -94.5% (active); that for `CCN(CC)CCCC(Nc1c2ccc(Cl)cc2nc2ccc(OC)cc12)c1ccncc1` (stereo not given) was 63% (inactive); that for `CCCn1cnc2c(c1=N)C(c1ccc(Cl)cc1)c1sc3c(F)cccc3c1O2` (stereo not given) was 82.3% (inactive).
The value for `NCCNc1ccc([N+](=O)[O-])cc1` was 105% (inactive); that for `Cc1ccccc1NC(=O)Cn1cc(CN2CCN(c3ccnc4cc(Cl)ccc34)CC2)nn1` was 97.7% (inactive).

(Values after PubChem BioAssay (NCI).)
